Assay results reported in PubChem BioAssay AID1159580 (chemical genetic matrix, 2015).
Where “and” joins values, the source holds several entries; their conditions need not be identical. Equal entries are not always repeated. Among all 5,500 compounds or so, about 2,000 (36%) were called active. Inconclusive results (about 18%) are left out. Cut-off read from the data, not from the text of the source: active = normalized growth mostly below about 0.91 (no sharp cut-off); inconclusive = no clear call, values can overlap the other calls; inactive = mostly above about 0.92. Some of the results follow.

Assay: chemical genetic growth profiling, strain panel (AID 1159580);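 note: tested at 20 µM; growth read once vehicle control cultures reached saturation at 30 °C; 1 = growth at the plate median or of vehicle wells; lower values mean less growth of the strain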
Conditions: S. cerevisiae deletion strains, growth OD

Measured: normalized growth

c1ccc2c(c1)CCCC2C1=NCCN1 (centres undefined)
inactive: locus YAL013W, strain DEP1, hits give low values 1.01 and 1 | locus YAL021C, strain ccr4, hits give low values 1.02 | locus YAL026C, strain drs2, hits give low values 1.02 | locus YAL030W, strain snc1, hits give low values 1.02 | locus YAL040C, strain CLN3, hits give low values 1.05 | locus YBL061C, strain skt5, hits give low values 1.02 | locus YBR009C, strain hhf1, hits give low values 1.03 | locus YBR021W, strain FUR4, hits give low values 1.05 | locus YBR023C, strain chs3, hits give low values 1.02 | locus YBR171W, strain sec66, hits give low values 1.03 | locus YBR229C, strain ROT2, hits give low values 1.01 | locus YBR231C, strain swc5, hits give low values 1.02 | locus YBR279W, strain paf1, hits give low values 1.01 | locus YCL011C, strain gbp2, hits give low values 1.02 | locus YCL016C, strain dcc1, hits give low values 1.02 | locus YCL029C, strain bik1, hits give low values 0.995 | locus YCL061C, strain MRC1 (second series), hits give low values 1.01 | locus YCL069W, strain vba3, hits give low values 1.02 | locus YCR088W, strain abp1, hits give low values 1.02 | locus YDL005C, strain med2, hits give low values 1.02 | locus YDL035C, strain GPR1, hits give low values 1.02 | locus YDL040C, strain nat1, hits give low values 1.02 | locus YDL074C, strain BRE1, hits give low values 1.01 | locus YDL101C, strain DUN1, hits give low values 1.01 | locus YDL134C, strain PPH21, hits give low values 1.01 | locus YDL185W, strain tfp1, hits give low values 0.993 | locus YDL192W, strain arf1, hits give low values 1 | locus YDR001C, strain nth1, hits give low values 1.01 | locus YDR069C, strain doa4, hits give low values 1 | locus YDR101C, strain arx1, hits give low values 0.995 | locus YDR137W, strain rgp1, hits give low values 1.03 | locus YDR150W, strain NUM1, hits give low values 1.01 | locus YDR159W, strain sac3, hits give low values 1.02 | locus YDR162C, strain NBP2, hits give low values 1.02 | locus YDR195W, strain ref2 1.01 | locus YDR297W, strain sur2, hits give low values 1.03 | locus YDR318W, strain mcm21, hits give low values 1.01 | locus YDR334W, strain swr1, hits give low values 1.02 | locus YDR335W, strain msn5, hits give low values 1.03 | locus YDR363W, strain ESC2, hits give low values 1.02 | locus YDR388W, hits give low values 1.01 | locus YDR392W, strain spt3, hits give low values 1.03 | locus YDR502C, strain sam2, hits give low values 0.991 | locus YEL003W, strain gim4, hits give low values 1.02 | locus YEL037C, strain rad23, hits give low values 1.03 | locus YEL061C, strain CIN8 (second series), hits give low values 1.02 | locus YEL061C, strain CIN8, hits give low values 1.01 | locus YER002W, strain NOP16, hits give low values 0.992 | locus YER015W, strain faa2, hits give low values 1.02 | locus YER016W, strain bim1, hits give low values 1.03 | locus YER110C, hits give low values 1.01 | locus YER111C, strain swi4, hits give low values 1.03 | locus YER155C, strain BEM2 (second series), hits give low values 1.04 | locus YER155C, strain BEM2, hits give low values 1.01 | locus YER167W, strain BCK2, hits give low values 1.01 | locus YFR010W, strain ubp6, hits give low values 1.01 | locus YGL078C, strain dbp3, hits give low values 0.989 | locus YGL086W, strain mad1, hits give low values 0.998 | locus YGL167C, strain pmr1, hits give low values 1.04 | locus YGL173C, strain kem1, hits give low values 1.02 | locus YGL227W, strain vid30, hits give low values 1.03 | locus YGL240W, strain doc1, hits give low values 1.03 | locus YGL248W, strain PDE1, hits give low values 1.01 | locus YGL253W, strain hxk2, hits give low values 1.03 | locus YGR135W, strain pre9, hits give low values 0.987 | locus YGR229C, strain SMI1, hits give low values 1.02 and 1.03 | locus YGR252W, strain gcn5, hits give low values 0.971 | locus YHR013C, strain ard1, hits give low values 1.05 | locus YHR027C, strain rpn1, hits give low values 1.01 | locus YHR030C, strain SLT2, hits give low values 1.01 and 0.988 | locus YHR079C, strain IRE1 (second series), hits give low values 1.01 | locus YHR079C, strain IRE1, hits give low values 0.976 | locus YHR094C, strain hxt1, hits give low values 1 | locus YHR129C, strain ARP1, hits give low values 1.01 | locus YHR142W, strain chs7, hits give low values 1.02 | locus YHR200W, strain rpn10, hits give low values 0.997 | locus YIL066C, strain RNR3, hits give low values 1.01 | locus YIL073C, strain SPO22, hits give low values 1.02 | locus YIL125W, strain kgd1, hits give low values 0.958 | locus YIR030C, strain dcg1, hits give low values 0.999 | locus YJL092W, strain hpr5, hits give low values 1.02 | locus YJL095W, strain BCK1 (second series), hits give low values 1.02 | locus YJL095W, strain BCK1, hits give low values 1 and 0.971 | locus YJL115W, strain asf1, hits give low values 1.01 | locus YJL129C, strain trk1, hits give low values 1.02 | locus YJL134W, strain LCB3, hits give low values 1.01 | locus YJL154C, strain vps35, hits give low values 1.02 | locus YJL164C, strain tpk1, hits give low values 1.02 | locus YJL166W, strain qcr8, hits give low values 1.02 | locus YJL168C, strain set2, hits give low values 1 | locus YJL187C, strain SWE1 (second series), hits give low values 1.02 | locus YJR043C, strain POL32, hits give low values 1.01 | locus YJR066W, strain TOR1, hits give low values 0.945 | locus YJR075W, strain HOC1, hits give low values 1.01 and 0.998
